Drawing on paper PMC7862700, “An all-to-all approach to the identification of sequence-specific readers for epigenetic DNA modifications on cytosine”, this text covers binding signal for one sequence.

Experiment in all cases: DAPPL (digital affinity profiling via proximity ligation, sequencing); 10 mM Tris-HCl pH 7.5, 50 mM NaCl, 1 mM DTT, 4% glycerol, room temperature, 30 min; GST-TFs on glutathione beads, 16-mer random dsDNA library, 0.1% formaldehyde crosslink after washing; high values mean tight binding
The target of one assay is T1, FEV (Homo sapiens, UniProt Q99581 1-238).
T1 sequence: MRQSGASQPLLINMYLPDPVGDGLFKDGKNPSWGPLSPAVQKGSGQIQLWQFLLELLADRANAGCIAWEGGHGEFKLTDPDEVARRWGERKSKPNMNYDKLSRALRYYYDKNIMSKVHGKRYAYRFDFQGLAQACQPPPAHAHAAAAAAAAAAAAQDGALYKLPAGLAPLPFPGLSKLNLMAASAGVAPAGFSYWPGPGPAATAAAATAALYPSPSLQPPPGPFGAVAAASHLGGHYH
Conditions: protein: recombinant; tags: N-terminal GST; dsDNA, one strand shown. The method in brief: (§1)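 Binding signal is defined as a hexamer's read frequency for one factor over its frequency for the tag-only sample. To obtain reads, GST-fused human transcription factors were expressed in yeast, captured on glutathione beads, barcoded with DNA and pooled with that sample. Pools met 200 nmole of a 16-mer random double-stranded DNA library in Tris/NaCl/DTT/glycerol buffer for 30 min at room temperature before washing, 0.1% formaldehyde crosslinking, proximity ligation (BsaI/T4 ligase, 1 h, 37 °C), PCR and Illumina NextSeq500 sequencing.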

The target in a further assay is ETV5 (Homo sapiens, UniProt P41161 1-510). The conditions noted are these: protein: recombinant; tags: N-terminal GST; dsDNA, one strand shown. The essentials: as §1
Sequence of ETV5 (P41161 whole entry): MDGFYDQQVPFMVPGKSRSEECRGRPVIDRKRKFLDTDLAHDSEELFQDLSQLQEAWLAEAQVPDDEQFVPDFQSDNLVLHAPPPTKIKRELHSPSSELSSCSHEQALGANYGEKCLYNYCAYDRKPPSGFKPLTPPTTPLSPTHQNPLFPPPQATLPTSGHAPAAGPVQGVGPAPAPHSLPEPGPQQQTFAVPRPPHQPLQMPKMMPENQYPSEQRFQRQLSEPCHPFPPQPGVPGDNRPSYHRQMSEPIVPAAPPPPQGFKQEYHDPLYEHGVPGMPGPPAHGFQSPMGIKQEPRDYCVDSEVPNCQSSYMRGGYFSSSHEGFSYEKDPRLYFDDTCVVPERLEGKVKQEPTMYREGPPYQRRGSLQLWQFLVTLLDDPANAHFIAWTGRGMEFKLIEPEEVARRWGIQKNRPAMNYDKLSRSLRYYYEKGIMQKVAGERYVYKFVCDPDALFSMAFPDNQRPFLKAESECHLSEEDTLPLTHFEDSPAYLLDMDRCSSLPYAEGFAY
The target in the next assay is HSF1 (Homo sapiens, UniProt Q00613 1-529). The conditions noted are these: protein: recombinant; tags: N-terminal GST; chain copies: 3; dsDNA, one strand shown. The essentials:
as §1

The target in the next assay is T2, SPIC (Homo sapiens, UniProt Q8N5J4 1-248).
T2 sequence: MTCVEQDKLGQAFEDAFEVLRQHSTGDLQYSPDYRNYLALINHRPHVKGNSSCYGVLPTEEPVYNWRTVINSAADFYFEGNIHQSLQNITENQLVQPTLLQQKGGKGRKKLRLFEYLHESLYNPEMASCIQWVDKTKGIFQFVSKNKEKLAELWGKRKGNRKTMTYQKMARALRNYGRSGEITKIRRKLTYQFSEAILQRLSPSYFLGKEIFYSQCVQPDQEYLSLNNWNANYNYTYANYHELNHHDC
Conditions: protein: recombinant; tags: N-terminal GST; dsDNA, one strand shown. The method in brief:
as §1

The target in a further assay is ELF4 (Homo sapiens, UniProt Q99607 1-663). Conditions: protein: recombinant; tags: N-terminal GST; dsDNA, one strand shown. The essentials: as §1
Sequence of ELF4 (Q99607 whole entry): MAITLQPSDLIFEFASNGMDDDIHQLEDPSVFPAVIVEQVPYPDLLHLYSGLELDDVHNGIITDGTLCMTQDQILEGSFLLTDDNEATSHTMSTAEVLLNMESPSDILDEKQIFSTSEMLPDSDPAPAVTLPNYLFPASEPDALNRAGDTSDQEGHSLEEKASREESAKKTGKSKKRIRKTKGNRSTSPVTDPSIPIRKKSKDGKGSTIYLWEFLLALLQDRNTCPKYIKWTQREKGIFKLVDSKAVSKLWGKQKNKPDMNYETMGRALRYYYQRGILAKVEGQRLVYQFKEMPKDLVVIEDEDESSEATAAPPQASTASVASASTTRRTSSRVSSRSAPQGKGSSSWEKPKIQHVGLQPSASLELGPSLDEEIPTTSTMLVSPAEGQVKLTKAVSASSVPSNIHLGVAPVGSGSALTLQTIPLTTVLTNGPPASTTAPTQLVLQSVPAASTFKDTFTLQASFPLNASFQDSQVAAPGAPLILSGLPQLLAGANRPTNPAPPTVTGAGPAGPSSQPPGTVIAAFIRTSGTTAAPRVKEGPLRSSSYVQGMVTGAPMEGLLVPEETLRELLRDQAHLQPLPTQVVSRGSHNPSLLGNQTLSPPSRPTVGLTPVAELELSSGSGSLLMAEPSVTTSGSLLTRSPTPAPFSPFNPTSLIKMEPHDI
Another assay concerns the target T3, ELK4 (Homo sapiens, UniProt P28324-2 1-405).
T3 sequence: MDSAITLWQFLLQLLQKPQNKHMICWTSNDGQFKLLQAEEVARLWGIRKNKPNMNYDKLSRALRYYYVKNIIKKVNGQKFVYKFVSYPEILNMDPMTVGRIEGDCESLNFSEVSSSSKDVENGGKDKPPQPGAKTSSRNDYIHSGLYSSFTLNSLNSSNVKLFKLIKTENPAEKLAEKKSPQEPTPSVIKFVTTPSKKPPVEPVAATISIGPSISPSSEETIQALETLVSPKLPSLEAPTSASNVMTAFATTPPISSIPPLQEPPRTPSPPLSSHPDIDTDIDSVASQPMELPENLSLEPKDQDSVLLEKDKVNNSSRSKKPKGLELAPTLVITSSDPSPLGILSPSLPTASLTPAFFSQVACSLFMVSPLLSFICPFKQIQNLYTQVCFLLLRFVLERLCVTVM
The conditions noted are these: protein: recombinant; tags: N-terminal GST; dsDNA, one strand shown. The method in brief:
as §1

In a further assay the target is T4, ETV2 (Homo sapiens, UniProt O00321 1-342).
T4 sequence: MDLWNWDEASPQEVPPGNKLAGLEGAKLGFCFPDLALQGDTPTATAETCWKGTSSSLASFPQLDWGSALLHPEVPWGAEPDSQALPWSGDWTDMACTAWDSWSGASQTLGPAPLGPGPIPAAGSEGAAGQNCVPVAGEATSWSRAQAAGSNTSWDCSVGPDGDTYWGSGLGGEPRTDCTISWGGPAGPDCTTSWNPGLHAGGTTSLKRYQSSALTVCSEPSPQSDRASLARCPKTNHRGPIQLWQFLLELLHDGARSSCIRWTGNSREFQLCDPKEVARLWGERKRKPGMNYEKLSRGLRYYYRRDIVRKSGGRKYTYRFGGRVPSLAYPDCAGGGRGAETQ
Conditions: protein: recombinant; tags: N-terminal GST; dsDNA, one strand shown. The method in brief:
as §1

The target of another assay is T5, ELF3 (Homo sapiens, UniProt P78545 1-371).
T5 sequence: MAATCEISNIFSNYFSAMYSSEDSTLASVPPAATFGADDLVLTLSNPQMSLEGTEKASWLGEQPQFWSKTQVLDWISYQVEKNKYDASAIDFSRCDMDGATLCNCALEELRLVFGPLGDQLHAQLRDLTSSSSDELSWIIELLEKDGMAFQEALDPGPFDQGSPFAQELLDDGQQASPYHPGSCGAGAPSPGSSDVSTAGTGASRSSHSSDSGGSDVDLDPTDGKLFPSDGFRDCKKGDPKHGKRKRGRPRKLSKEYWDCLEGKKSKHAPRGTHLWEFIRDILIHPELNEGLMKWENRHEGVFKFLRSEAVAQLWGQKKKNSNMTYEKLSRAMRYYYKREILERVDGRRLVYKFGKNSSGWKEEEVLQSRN
The conditions noted are these: protein: recombinant; tags: N-terminal GST; dsDNA, one strand shown. The method in brief:
as §1

A further assay has as its target CRX (Homo sapiens, UniProt O43186 1-299). The conditions noted are these: protein: recombinant; tags: N-terminal GST; dsDNA, one strand shown. The essentials: as §1
The target of a further assay is ETV1 (Homo sapiens, UniProt P50549 1-477). The conditions noted are these: protein: recombinant; tags: N-terminal GST; dsDNA, one strand shown. The method in brief:
as §1

A further assay addresses T6, ERF (Homo sapiens, UniProt P50548 1-548).
T6 sequence: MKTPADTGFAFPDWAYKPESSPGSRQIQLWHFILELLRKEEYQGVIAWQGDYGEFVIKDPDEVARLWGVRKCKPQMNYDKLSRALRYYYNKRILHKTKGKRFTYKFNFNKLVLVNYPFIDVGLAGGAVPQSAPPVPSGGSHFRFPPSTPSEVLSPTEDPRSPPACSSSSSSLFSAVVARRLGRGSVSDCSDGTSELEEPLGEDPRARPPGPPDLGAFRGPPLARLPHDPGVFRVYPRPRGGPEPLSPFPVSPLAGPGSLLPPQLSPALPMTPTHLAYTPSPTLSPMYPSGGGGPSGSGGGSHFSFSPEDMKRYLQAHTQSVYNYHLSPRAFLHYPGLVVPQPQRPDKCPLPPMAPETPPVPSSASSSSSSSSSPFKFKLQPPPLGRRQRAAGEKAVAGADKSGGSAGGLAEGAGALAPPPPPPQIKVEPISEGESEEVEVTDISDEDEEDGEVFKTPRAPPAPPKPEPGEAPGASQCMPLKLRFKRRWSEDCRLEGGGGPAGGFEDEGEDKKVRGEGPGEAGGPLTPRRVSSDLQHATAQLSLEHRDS
Conditions: protein: recombinant; tags: N-terminal GST; dsDNA, one strand shown. The essentials: as §1

Another assay has as its target T7, ETV3L (Homo sapiens, UniProt Q6ZN32 1-361).
T7 sequence: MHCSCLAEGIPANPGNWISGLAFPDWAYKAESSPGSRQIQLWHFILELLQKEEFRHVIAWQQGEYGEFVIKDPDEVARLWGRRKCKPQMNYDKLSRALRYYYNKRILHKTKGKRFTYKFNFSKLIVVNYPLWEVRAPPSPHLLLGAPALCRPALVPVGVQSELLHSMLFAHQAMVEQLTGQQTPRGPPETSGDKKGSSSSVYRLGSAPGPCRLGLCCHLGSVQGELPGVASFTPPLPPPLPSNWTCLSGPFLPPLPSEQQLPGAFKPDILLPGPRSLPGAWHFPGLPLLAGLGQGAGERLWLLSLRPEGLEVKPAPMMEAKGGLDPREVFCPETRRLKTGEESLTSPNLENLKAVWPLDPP
The conditions noted are these: protein: recombinant; tags: N-terminal GST; dsDNA, one strand shown. The method in brief:
as §1

The next assay has as its target T8, ETS2 (Homo sapiens, UniProt P15036 1-469).
T8 sequence: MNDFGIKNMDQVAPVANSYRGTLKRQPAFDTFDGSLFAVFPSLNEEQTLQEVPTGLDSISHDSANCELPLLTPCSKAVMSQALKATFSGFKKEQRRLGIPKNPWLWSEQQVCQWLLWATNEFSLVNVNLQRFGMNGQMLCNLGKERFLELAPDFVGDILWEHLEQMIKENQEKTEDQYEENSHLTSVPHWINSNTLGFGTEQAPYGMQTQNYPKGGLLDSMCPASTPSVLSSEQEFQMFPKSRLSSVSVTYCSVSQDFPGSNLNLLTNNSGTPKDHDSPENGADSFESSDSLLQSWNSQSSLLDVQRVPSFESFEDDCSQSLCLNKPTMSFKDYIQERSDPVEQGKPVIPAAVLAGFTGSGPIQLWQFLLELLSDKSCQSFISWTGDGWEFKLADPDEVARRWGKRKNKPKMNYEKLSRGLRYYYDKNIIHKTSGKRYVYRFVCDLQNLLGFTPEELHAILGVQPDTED
Conditions: protein: recombinant; tags: N-terminal GST; dsDNA, one strand shown. The essentials:
as §1

The next assay addresses T9, SPDEF (Homo sapiens, UniProt O95238 1-335).
T9 sequence: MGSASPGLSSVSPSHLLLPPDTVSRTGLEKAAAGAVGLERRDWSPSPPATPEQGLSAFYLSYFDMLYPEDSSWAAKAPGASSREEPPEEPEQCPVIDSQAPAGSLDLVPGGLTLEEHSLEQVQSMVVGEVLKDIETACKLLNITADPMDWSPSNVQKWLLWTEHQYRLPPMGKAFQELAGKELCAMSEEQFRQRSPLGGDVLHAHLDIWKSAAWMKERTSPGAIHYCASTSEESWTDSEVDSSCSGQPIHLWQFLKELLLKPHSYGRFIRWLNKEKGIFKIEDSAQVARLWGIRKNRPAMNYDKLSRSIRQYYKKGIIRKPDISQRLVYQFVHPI
The conditions noted are these: protein: recombinant; tags: N-terminal GST; dsDNA, one strand shown. The method in brief: as §1

Another assay concerns the target T10, ETV7 (Homo sapiens, UniProt Q9Y603 1-341).
T10 sequence: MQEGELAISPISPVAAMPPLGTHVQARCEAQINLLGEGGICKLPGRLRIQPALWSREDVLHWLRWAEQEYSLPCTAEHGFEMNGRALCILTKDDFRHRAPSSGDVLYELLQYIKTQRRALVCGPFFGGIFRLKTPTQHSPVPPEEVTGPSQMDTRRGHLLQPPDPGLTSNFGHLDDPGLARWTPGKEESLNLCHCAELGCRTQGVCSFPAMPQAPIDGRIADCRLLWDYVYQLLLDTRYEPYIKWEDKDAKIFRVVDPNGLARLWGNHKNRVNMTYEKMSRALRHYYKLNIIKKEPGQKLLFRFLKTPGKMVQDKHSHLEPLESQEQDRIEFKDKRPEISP
The conditions noted are these: protein: recombinant; tags: N-terminal GST; dsDNA, one strand shown. The method in brief: as §1

The next assay deals with T11, ELF5 (Homo sapiens, UniProt Q9UKW6-2 1-255).
T11 sequence: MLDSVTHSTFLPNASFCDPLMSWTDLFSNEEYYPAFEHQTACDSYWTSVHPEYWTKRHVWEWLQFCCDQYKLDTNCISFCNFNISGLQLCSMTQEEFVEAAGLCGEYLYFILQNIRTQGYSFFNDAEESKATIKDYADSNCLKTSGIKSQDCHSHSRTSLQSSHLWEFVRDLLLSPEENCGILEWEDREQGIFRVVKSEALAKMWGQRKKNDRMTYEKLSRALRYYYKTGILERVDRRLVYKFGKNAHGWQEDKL
Conditions: protein: recombinant; tags: N-terminal GST; dsDNA, one strand shown. The essentials:
as §1

For another assay, the target named is T12, ETV3 (Homo sapiens, UniProt P41162-2 1-143).
T12 sequence: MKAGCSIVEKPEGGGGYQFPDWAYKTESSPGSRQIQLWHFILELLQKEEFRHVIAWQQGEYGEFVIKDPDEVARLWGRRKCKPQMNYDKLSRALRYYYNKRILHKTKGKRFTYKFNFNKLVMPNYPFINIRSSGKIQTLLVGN
The conditions noted are these: protein: recombinant; tags: N-terminal GST; dsDNA, one strand shown. The essentials:
as §1

The next assay deals with ETV6 (Homo sapiens, UniProt P41212 1-452). The conditions noted are these: protein: recombinant; tags: N-terminal GST; dsDNA, one strand shown. The method in brief:
as §1

Sequence of HSF1 (Q00613 whole entry): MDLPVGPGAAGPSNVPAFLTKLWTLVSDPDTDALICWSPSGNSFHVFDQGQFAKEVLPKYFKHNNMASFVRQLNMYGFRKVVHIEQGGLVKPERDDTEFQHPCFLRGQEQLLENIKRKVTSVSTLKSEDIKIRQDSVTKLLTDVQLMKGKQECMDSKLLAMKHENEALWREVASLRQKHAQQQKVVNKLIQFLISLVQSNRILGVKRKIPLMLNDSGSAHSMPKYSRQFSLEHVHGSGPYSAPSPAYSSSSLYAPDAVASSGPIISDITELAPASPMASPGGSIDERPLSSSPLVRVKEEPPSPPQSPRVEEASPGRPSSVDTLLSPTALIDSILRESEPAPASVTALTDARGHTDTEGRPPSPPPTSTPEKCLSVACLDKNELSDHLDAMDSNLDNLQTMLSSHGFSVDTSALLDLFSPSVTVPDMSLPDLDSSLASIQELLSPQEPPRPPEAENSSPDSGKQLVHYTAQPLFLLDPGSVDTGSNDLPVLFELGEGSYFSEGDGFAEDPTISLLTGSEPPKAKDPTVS
Sequence of ETV1 (P50549 whole entry): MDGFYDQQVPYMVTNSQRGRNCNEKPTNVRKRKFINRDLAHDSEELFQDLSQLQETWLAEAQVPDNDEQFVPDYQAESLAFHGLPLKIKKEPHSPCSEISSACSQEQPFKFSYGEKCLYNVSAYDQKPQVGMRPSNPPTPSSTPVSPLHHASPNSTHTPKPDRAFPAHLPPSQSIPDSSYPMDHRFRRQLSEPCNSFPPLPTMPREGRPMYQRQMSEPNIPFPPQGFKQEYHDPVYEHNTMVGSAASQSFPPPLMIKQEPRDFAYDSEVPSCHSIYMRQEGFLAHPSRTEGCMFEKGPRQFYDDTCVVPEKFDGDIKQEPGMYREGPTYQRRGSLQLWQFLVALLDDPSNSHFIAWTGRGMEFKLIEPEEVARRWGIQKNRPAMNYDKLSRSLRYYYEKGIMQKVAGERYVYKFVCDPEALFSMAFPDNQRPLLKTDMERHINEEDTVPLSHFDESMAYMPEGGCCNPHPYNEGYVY
Sequence of CRX (O43186 whole entry): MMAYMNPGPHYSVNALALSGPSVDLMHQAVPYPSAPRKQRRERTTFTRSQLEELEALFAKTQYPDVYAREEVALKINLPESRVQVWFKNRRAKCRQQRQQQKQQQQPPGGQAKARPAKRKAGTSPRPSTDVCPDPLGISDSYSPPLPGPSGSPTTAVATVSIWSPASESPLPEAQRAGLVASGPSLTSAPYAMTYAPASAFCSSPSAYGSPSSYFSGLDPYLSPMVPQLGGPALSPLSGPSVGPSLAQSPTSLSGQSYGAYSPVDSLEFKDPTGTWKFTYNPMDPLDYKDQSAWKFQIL
Sequence of ETV6 (P41212 whole entry): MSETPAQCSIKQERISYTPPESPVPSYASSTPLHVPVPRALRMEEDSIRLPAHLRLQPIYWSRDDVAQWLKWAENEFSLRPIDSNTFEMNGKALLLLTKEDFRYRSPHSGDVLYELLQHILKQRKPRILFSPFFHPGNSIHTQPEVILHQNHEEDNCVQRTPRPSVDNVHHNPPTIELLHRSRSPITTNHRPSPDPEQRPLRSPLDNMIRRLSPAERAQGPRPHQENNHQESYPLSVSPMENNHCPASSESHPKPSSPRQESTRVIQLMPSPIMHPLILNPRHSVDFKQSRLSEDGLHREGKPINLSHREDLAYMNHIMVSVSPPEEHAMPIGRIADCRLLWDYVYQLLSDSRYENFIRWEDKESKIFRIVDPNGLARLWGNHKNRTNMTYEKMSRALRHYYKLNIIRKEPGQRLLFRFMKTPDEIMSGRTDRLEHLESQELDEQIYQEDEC

With GATCCT, the binding signal in the assay with FEV is 1.23 fold enrichment (6-mer frequency, TF over GST control); with ETV5, 1.27 fold enrichment (6-mer frequency, TF over GST control); in the assay with HSF1, 1.41 fold enrichment (6-mer frequency, TF over GST control); with SPIC it was 1.21 fold enrichment (6-mer frequency, TF over GST control); with ELF4, 1.35 fold enrichment (6-mer frequency, TF over GST control); in the assay with ELK4 it was 1.24 fold enrichment (6-mer frequency, TF over GST control). In addition, the binding signal with ETV2 was 1.43 fold enrichment (6-mer frequency, TF over GST control); with ELF3 it was 1.03 fold enrichment (6-mer frequency, TF over GST control); with CRX, 1.66 fold enrichment (6-mer frequency, TF over GST control); with ETV1, 1.34 fold enrichment (6-mer frequency, TF over GST control); with ERF it was 1.3 fold enrichment (6-mer frequency, TF over GST control); with ETV3L, 1.21 fold enrichment (6-mer frequency, TF over GST control). Moreover, the binding signal in the assay with ETS2 was 1.32 fold enrichment (6-mer frequency, TF over GST control); in the assay with SPDEF it was 1.84 fold enrichment (6-mer frequency, TF over GST control); with ETV7, 1.2 fold enrichment (6-mer frequency, TF over GST control); with ELF5, 1.29 fold enrichment (6-mer frequency, TF over GST control); with ETV3, 1.25 fold enrichment (6-mer frequency, TF over GST control); with ETV6 it was 1.28 fold enrichment (6-mer frequency, TF over GST control).
